“And” between values parts separate entries of the source, which are not always exact repeats. Identical values can stand only once. Records with an inconclusive call do not appear. The source made the active and inactive calls.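 Rule for the calls, unless noted: active = normalized viability below 100% at a tested concentration; inactive = the rest.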
How the values were obtained:
[1] = system: Aerobactin synthetase IucA (Klebsiella pneumoniae); test: IucA aerobactin synthetase inhibitors, biochemical, Tocris library, absorbance (AID 1345561; call rule not given here;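 note: 100% = enzyme without compound and 0% = no enzyme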); settings: purified IucA enzyme assay, absorbance (OD) read-out; stronger effect = lower value;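 tested at 8 µM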
[2] = growth inhibition of DIPG glioma cells, dose response, cell-based, SU-DIPG-XVII, MIPE5.0, CellTiter-Glo, qHTS (AID 1347060; cut-off not given, nearly all actives have AC50 up to about 26 µM); settings: SU-DIPG-XVII viability, CellTiter-Glo ATP luminescence
[3] = growth inhibition of DIPG glioma cells, dose response, cell-based, JHH-DIPG-1, MIPE4.0, CellTiter-Glo, qHTS (AID 1347062; cut-off not given, nearly all actives have AC50 up to about 27 µM); settings: JHH-DIPG-1 viability, CellTiter-Glo ATP luminescence
[4] = growth inhibition of DIPG glioma cells, dose response, cell-based, SU-DIPG-XIII, MIPE5.0, CellTiter-Glo, qHTS (AID 1347064; cut-off not given, nearly all actives have AC50 up to about 23 µM); settings: SU-DIPG-XIII viability, CellTiter-Glo ATP luminescence
[5] = JHH-DIPG-1 glioma cell viability, MIPE5.0 library, CellTiter-Glo luminescence, qHTS (AID 1347067; cut-off not given, nearly all actives have AC50 up to about 26 µM;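 note: cells exposed to compound for 48 hours before readout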); settings: JHH-DIPG-1 glioma viability, CellTiter-Glo ATP luminescence
[6] = sensitizers of A549 cells to miR-34 induction, primary screen, imaging, A549 dox-inducible miR-34, nuclei and caspase counts (AID 1347080;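 active = compounds whose cell count with miR-34 switched on is under 0.7 times the count with it off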); settings: A549 miR-34 inducible, Hoechst nuclei count, 48 h
[7] = modifiers of HSF1 nuclear foci, imaging, Selleck Cancer Library (AID 1347162; in the data active = plate-normalised HSF1 focus index below about 0.46); settings: human cells, at 10 µM; SSMD: measured here: HSF1 foci SSMD mean; cell count: measured here: cell number; plate-normalised HSF1 focus index: stronger effect = lower value
[8] = survival rescue of mitochondrial mutant cells in low glucose, primary screen, MELAS cybrids, Rieske KO mouse fibroblasts, CellTiter-Glo (AID 1508586;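 active = mean z-score across replicates of 1.96 or higher in either the MELAS or the Rieske mutant cell line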;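 note: z relative to plate mean and SD of compound and empty wells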)
[9] = ovarian cancer cell viability with rucaparib, profiling panel, oncology-focused library, rucaparib conditional (AID 1508598); settings: patient-derived ovarian cancer cells, CellTiter-Glo viability, 144 h, stronger effect = lower value
[10] = viability rescue of complex I mutant cybrids, primary screen, cell-based, galactose medium, ATP luminescence (AID 1645843;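 active = z-score of at least 1.8 in each of two replicates, scored against plate mean and spread of sample wells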;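 note: positive z means more ATP and so rescue of galactose-driven cybrid death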); settings: complex I mutant cybrid cells, 72 h, stronger effect = higher value
[11] = growth inhibition of DIPG glioma cells, dose response, cell-based, SU-DIPG-XIII, MIPE4.0, CellTiter-Glo, qHTS (AID 1347061; cut-off not given, nearly all actives have AC50 up to about 37 µM;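 note: cells exposed to compound for 48 hours before readout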); settings: SU-DIPG-XIII viability, CellTiter-Glo ATP luminescence
[12] = SU-DIPG-VI glioma cell viability, MIPE4.0 library, CellTiter-Glo luminescence, qHTS (AID 1347066; cut-off not given, nearly all actives have AC50 up to about 30 µM;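 note: cells exposed to compound for 48 hours before readout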); settings: CellTiter-Glo ATP luminescence
[13] = SU-DIPG-XXV glioma cell viability, MIPE5.0 library, qHTS (AID 1347068; cut-off not given, nearly all actives have IC50 up to about 30 µM)
[14] = stronger effect = lower value, cell number ratio, induced over uninduced
[15] = measured here: relative caspase fold change +Dox/-Dox
[16] = measured here: total cells with miR-34 induction, stronger effect = lower value
[17] = measured here: total cells without miR-34 induction

O=C(O)c1ccc(-c2c[nH]c3ncc(-c4ccccc4)cc23)cc1C1CCCC1
0.684 and 1.96: fold change [6, 15]
6900: cell count [7]
-2.05: z-score ([8]; Rieske KO mouse fibroblast survival, CellTiter-Glo 72 h)
3460 and 4530: cell count [6, 17]
1.9: SSMD [7]
2990 and 4050: cell count [6, 16]
inactive: remaining activity [1] 108% | outcome [2] | outcome [3] | outcome [4] | outcome [5] | fold change [6, 14] 0.863 and 0.894 | plate-normalised HSF1 focus index [7] 1.11 | z-score ([8]; MELAS cybrid survival, CellTiter-Glo 48 h, stronger effect = higher value) -0.208 | viability ([9]; at 0.000305 µM, OCI-C5x cells, with rucaparib 10 µM, 100% = cells with rucaparib alone) 113% | viability ([9]; at 0.000305 µM, OCI-C5x cells, without rucaparib) 105% | viability ([9]; at 0.00122 µM, OCI-C5x cells, with rucaparib 10 µM, 100% = cells with rucaparib alone) 106% | viability ([9]; at 0.00122 µM, OCI-C5x cells, without rucaparib) 118% | viability ([9]; at 0.00488 µM, OCI-C5x cells, with rucaparib 10 µM, 100% = cells with rucaparib alone) 112% | viability ([9]; at 0.00488 µM, OCI-C5x cells, without rucaparib) 120% | viability ([9]; at 0.00488 µM, OCI-P5x cells, with rucaparib 20 µM, 100% = cells with rucaparib alone) 101% | viability ([9]; at 0.00488 µM, OCI-P5x cells, without rucaparib) 100% | viability ([9]; at 0.0195 µM, OCI-C5x cells, with rucaparib 10 µM, 100% = cells with rucaparib alone) 118% | viability ([9]; at 0.0195 µM, OCI-C5x cells, without rucaparib) 115% | viability ([9]; at 0.0195 µM, OCI-P5x cells, without rucaparib) 103% | viability ([9]; at 0.0781 µM, OCI-C5x cells, without rucaparib) 112% | viability ([9]; at 0.0781 µM, OCI-P5x cells, without rucaparib) 103% | viability ([9]; at 0.313 µM, OCI-C5x cells, without rucaparib) 116% | viability ([9]; at 0.313 µM, OCI-P5x cells, with rucaparib 20 µM, 100% = cells with rucaparib alone) 102% | viability ([9]; at 0.313 µM, OCI-P5x cells, without rucaparib) 102% | viability ([9]; at 1.25 µM, OCI-C5x cells, without rucaparib) 105% | z-score [10] 0.065
active: viability ([9]; at 0.000305 µM, OCI-P5x cells, with rucaparib 20 µM, 100% = cells with rucaparib alone) 85.9% | viability ([9]; at 0.000305 µM, OCI-P5x cells, without rucaparib) 89.5% | viability ([9]; at 0.00122 µM, OCI-P5x cells, with rucaparib 20 µM, 100% = cells with rucaparib alone) 90% | viability ([9]; at 0.00122 µM, OCI-P5x cells, without rucaparib) 99.6% | viability ([9]; at 0.0195 µM, OCI-P5x cells, with rucaparib 20 µM, 100% = cells with rucaparib alone) 97.8% | viability ([9]; at 0.0781 µM, OCI-C5x cells, with rucaparib 10 µM, 100% = cells with rucaparib alone) 95.5% | viability ([9]; at 0.0781 µM, OCI-P5x cells, with rucaparib 20 µM, 100% = cells with rucaparib alone) 95.2% | viability ([9]; at 0.313 µM, OCI-C5x cells, with rucaparib 10 µM, 100% = cells with rucaparib alone) 91.3% | viability ([9]; at 1.25 µM, OCI-C5x cells, with rucaparib 10 µM, 100% = cells with rucaparib alone) 88.1% | viability ([9]; at 1.25 µM, OCI-P5x cells, with rucaparib 20 µM, 100% = cells with rucaparib alone) 93.8% | viability ([9]; at 1.25 µM, OCI-P5x cells, without rucaparib) 93.3% | viability ([9]; at 5 µM, OCI-C5x cells, with rucaparib 10 µM, 100% = cells with rucaparib alone) 65.2% | viability ([9]; at 5 µM, OCI-C5x cells, without rucaparib) 60.5% | viability ([9]; at 5 µM, OCI-P5x cells, with rucaparib 20 µM, 100% = cells with rucaparib alone) 92.6% | viability ([9]; at 5 µM, OCI-P5x cells, without rucaparib) 75.8%

CCOC(=O)C1=C(C)NC(=S)NC1c1cccc(O)c1 (centres undefined)
2900 and 8090: cell count [6, 16]
1 and 0.625: fold change [6, 15]
inactive: remaining activity [1] 109% | outcome [2] | outcome [11] | outcome [4] | outcome [12] | outcome [5] | outcome [13] | fold change [6, 14] 0.947 and 1.05 | z-score [10] 0.085
3060 and 7690: cell count [6, 17]

Source: PubChem BioAssay
